Four molecules from PubChem BioAssay (NCI) can be followed below.

About 83,000 compounds went through this panel and 20% of them were active in at least one assay; those are over-represented in the sample as a whole.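 96-well plates, one dose, 48 hours. Percent growth reported; active if below 10.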 Unmarked numbers belong to inactive results. The source made the active and inactive calls.

For the experiment, the system named is MDA-MB-468 breast. The experiment can be described thus: NCI-60 one-dose screen, 48 h (100 = growth as untreated, 0 = no growth, -100 = all killed). Particulars: 10 µM unless noted.
For `O=C1c2ccccc2-c2nccc3cc(Cl)nc1c23`, the growth was -87.2% (active). The result for `COc1cc(C2CC(c3ccc(C)cc3)=NN2C=O)ccc1OCCN(C)C` (centres undefined) reads 93.1%; that for `COc1cc(/C(C#N)=C/c2ccc3c(c2OC)OCO3)cc2c1OCO2`, 9.19% (active). The result for `O=C1c2cccnc2C(=O)c2c1c(C(=O)OCCCN1CCCCC1)c1ccccn21` reads 31.6%.
